# Source: PubChem BioAssay
# This is a sample that favours compounds with a hit; in the whole collection about 3.1% have one here.
# MBD2 DNA inh: inhibitors of human MBD2 binding to methylated oligonucleotide | TR-FRET | inhibition, % at 4.4 µM | 0.31% of 370,000 active | AID 686964; in the data active = inhibition above about 13%
# LEDGF integ inh: blocks HIV-1 LEDGF/p75-dependent DNA integration; TR-FRET IN-LEDGF/p75 DNA integration, Eu/Cy5; 0.64% of 370,000 active; inhibition, % at 3.7 µM; AID 743269;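 active = inhibition above the screen-wide mean plus 3 SD, cut at about 13% in these data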;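 note: signal is the Cy5 over europium emission ratio at 671 and 618 nm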
# UHRF1 MBD2 ctr: blocks human UHRF1 binding to methylated DNA; Q96T88; UHRF1 binding to methylated oligo, TR-FRET; inhibition, % at 4.4 µM; 0.75% of 370,000 active; AID 687016; in the data active = inhibition above about 21%;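 note: UHRF1 SRA domain binding a hemimethylated CpG hairpin DNA probe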
# Target sequence (Q96T88 whole entry, looked up, the tested form may be a part): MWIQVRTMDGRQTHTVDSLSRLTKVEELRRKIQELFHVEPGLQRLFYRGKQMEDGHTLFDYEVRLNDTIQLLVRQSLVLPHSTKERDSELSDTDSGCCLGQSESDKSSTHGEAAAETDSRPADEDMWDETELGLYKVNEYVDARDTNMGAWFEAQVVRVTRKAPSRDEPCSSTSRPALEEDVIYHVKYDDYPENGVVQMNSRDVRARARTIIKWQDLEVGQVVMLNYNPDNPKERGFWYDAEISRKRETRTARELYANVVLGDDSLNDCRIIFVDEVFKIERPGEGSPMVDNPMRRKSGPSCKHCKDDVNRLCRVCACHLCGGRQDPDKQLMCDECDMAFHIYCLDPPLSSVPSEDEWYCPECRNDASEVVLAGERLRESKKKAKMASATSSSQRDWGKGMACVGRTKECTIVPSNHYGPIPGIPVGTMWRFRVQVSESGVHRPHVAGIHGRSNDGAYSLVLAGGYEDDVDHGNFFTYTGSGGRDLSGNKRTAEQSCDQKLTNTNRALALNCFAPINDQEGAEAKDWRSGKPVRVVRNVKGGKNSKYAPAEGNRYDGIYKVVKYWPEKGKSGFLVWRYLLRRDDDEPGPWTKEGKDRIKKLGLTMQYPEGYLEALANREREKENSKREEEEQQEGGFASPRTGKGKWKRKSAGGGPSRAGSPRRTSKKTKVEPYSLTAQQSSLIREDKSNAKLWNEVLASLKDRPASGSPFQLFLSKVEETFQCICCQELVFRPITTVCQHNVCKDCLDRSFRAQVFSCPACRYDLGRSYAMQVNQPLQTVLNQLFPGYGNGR
# proKLK7 act: activators of human kallikrein-7 zymogen. P49862. purified proKLK7, EDANS-DABCYL substrate fluorescence; 100% is mature enzyme control, 0% vehicle. activation, % at 7 µM. 0.9% of 370,000 active;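 active = activation above the mean of all tested compounds plus 3 SD, computed per campaign excluding outliers beyond control limits, cut at about 13% in these data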
# Neddylation inh: blocks human cullin neddylation | P61081+Q13564 | TR-FRET cullin neddylation, biochemical | calls only at 25 µM | 0.58% of 360,000 active | AID 651699; in the data active = inhibition above about 36%
# Rin1-Abl PPI inh: human Rin1-Abl interaction inhibition. inhibition, % at 7.35 µM. AID 588664. TR-FRET Rin1/Abl binding, biochemical. 0.4% of 360,000 active; in the data active = inhibition above about 5%, passing the limit was not always enough
# proKLK7 act conf: confirmation of human kallikrein-7 zymogen activators | shares compounds with proKLK7 act | purified proKLK7, EDANS-DABCYL substrate fluorescence; scaled: vehicle 0, mature enzyme 100 | activation, % at 7 µM | 68% of 3,200 active | AID 686949;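 active = activation, as change over the incubation, above the mean of all tested compounds plus 3 SD, cut at about 13% in these data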
# EDANS-DABCYL int: fluorescence interference counter-screen for KLK7 activators. shares compounds with proKLK7 act. EDANS-DABCYL substrate fluorescence interference, no enzyme, 4 h; solvent 0%, active enzyme control 100%. activation, % at 7 µM. 80% of 3,200 active. AID 686952;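 active = activation above the all-compound mean plus 3 SD, ignoring values outside control-based bounds, cut at about 4.8% in these data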;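 note: value is the 4 h activation minus the activation read at time zero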
# EDANS interf: counter-screen for kallikrein-7 activators: EDANS-DABCYL interference, dose response; shares compounds with proKLK7 act; EDANS-DABCYL peptide fluorescence interference, no enzyme; 20% of 250 active; AID 720493; EC50, µM;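 active = compounds that raise the fluorescence signal in this interference counterscreen, with EC50 at or below 10 µM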;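 note: intact quenched peptide substrate alone read at 355 nm excitation and 520 nm emission; signal is fluorescence gain from T0 to T4 after four hours at room temperature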
# Hits are given with their value; 0 = inactive; - = no result shown.
SMILES,MBD2 DNA inh,LEDGF integ inh,UHRF1 MBD2 ctr,proKLK7 act,Neddylation inh,Rin1-Abl PPI inh,proKLK7 act conf,EDANS-DABCYL int,others
COc1ccc(CN2CCN(S(=O)(=O)c3ccc(NC(C)=O)cc3)CC2)c(OC)c1OC,0,0,0,0,0,0,-,-,
COc1ccc(-c2cc3ccccc3c(=O)o2)cc1,0,0,0,21.0,0,-,0,0,
O=C(Nc1cccc(NC(=O)c2ccc(-c3ccc(Br)cc3)o2)c1)c1ccco1,0,0,0,440,0,0,446,213,
O=C(Nc1ccc2c(c1)OCO2)c1cc(C2CCCCN2S(=O)(=O)Cc2ccccc2)on1 (configuration not stated),0,0,0,0,0,0,-,-,
O=C(c1cc2c(ccc3ccccc32)oc1=O)N1CCN(CCO)CC1,0,0,0,26,-,0,0,9.8,
CC1(C(=O)NS(=O)(=O)c2ccccc2Cl)CCN1C(=O)CCc1cccs1 (configuration not stated),0,0,0,0,0,0,-,-,
C[C@@H]1C(c2ccccc2)=NN(c2ccc(Br)cc2)[C@H]1C(=O)N1CCOC1=O,0,0,0,57,-,0,0,0,
COc1ccc(N(CC(=O)NCc2ccc(F)cc2)C(=O)c2snc(C(N)=O)c2N)cc1OC,0,0,0,15,0,0,0,0,
CCOc1ccccc1Oc1c(C)oc2cc(OC(=O)c3ccco3)ccc2c1=O,0,0,0,28,-,0,272,238,
Cc1cc(=O)oc2cc3c(cc12)OCCN3,0,0,0,67,0,0,76,83,
COc1ccc(-c2nc3ccc(N4CCN(C)CC4)cc3c(=O)[nH]2)cc1,0,0,0,14,-,0,0,5.5,
COc1ccc(-c2cc(C(F)(F)F)n3nc(C(=O)N4CCCCC4)cc3n2)cc1,0,0,0,0,-,0,-,-,
CCn1ccnc1CN(C)C(=O)C1CCC(=O)N(Cc2cccc(C(F)(F)F)c2)C1 (configuration not stated),0,0,0,0,0,0,-,-,
COc1ccc(OCC(=O)Nc2c(C)ccc3nsnc23)cc1,0,0,0,0,0,0,-,-,
CCc1ccc2nc(/N=C(\N)NC(=O)c3ccccc3)nc(C)c2c1,0,0,0,0,0,0,-,-,
Nc1ccc2nc(-c3ccc(N)c(Cl)c3)[nH]c2c1,0,0,0,77,-,0,68,72,
COc1ccc(NC2CCCN(C(=O)c3cn(C)c4ccccc34)C2)cc1 (configuration not stated),0,0,0,0,0,0,-,-,
COC(=O)C1CC(=O)N(c2ccc(C)cc2)C1 (configuration not stated),0,0,0,0,0,0,-,-,
CCN(c1ccccc1)S(=O)(=O)c1ccc(Cl)c(NC(=O)CN(C)Cc2cccc(F)c2)c1,0,0,0,0,0,0,-,-,
COCCN(C(=O)Cc1cccs1)c1nnc(-c2ccncc2)s1,0,0,0,17.3,0,0,40.0,42.2,
CSCC[C@H](N)C(=O)N1CCC(C(=O)N[C@H](C)C(=O)Nc2ccc(C(C)C)cc2)CC1,0,0,0,0,0,0,-,-,
O=C(NCc1ccccn1)c1ccc(Cl)c(S(=O)(=O)N2CCOCC2)c1,0,0,0,0,0,0,-,-,
CSC[C@H](NC(=O)COc1cc2c(c3oc(=O)cc(C)c13)CCC(C)(C)O2)C(=O)O,0,0,0,23.7,-,0,59.5,64.3,
COc1cccc(CN(C)C(=O)c2ccccc2Sc2ccccc2C#N)c1OC,0,0,0,0,0,0,-,-,
CCCN1/C(=C(\C#N)C2=NS(=O)(=O)c3ccccc32)N(C)c2ccccc21,0,0,0,0,0,0,-,-,
SMILES,MBD2 DNA inh,LEDGF integ inh,UHRF1 MBD2 ctr,proKLK7 act,Neddylation inh,Rin1-Abl PPI inh,proKLK7 act conf,EDANS-DABCYL int,others
CCC1(C)Cc2ccccc2-c2nc(NCCO)n(-c3ccccc3)c(=O)c21 (configuration not stated),0,0,0,26,-,0,0,0,
CN(C(=O)CN1C(=O)c2cccc(N)c2C1=O)C1CCCCC1,0,0,0,109,-,0,74,76,
Cc1ccc(-c2cc(C(=O)NCCCn3ccnc3)c3ccccc3n2)s1,0,0,0,35.3,-,0,74.8,75.7,
COc1ccc(C2=CC(c3ccc(OC)c(OC)c3)n3nnnc3N2)c(OC)c1 (configuration not stated),0,0,0,16,-,0,0,0,
CCC(C)Cn1c(C(C)O)nc2ccccc21 (configuration not stated),0,0,0,0,0,0,-,-,
CN(C(=O)C1CCCO1)c1nnc(-c2ccncc2)s1 (configuration not stated),0,0,0,130,0,0,167,167,
CC1=CC2=NC(=O)/C(=C\c3cccn3CCOc3cc(C)ccc3C)C(=N)N2O1,0,0,0,0,0,0,-,-,
COC(=O)[C@]12C[C@H](CC(=O)N3CCCC3)C(=O)N(CCc3ccc(OC)c(OC)c3)C1=C[C@H](C(C)(C)C)O[C@@H]2C,0,0,0,0,-,-,-,-,
COc1ccc(C(=O)c2ccc(OC)c(OC)c2)cc1OC,0,0,0,0,0,0,-,-,
CC(=O)OCC(=O)c1ccc2ccn(C(C)=O)c2c1,0,0,0,18,-,0,32,32,
CCN(CC)S(=O)(=O)c1cccc(-c2cn3cccnc3n2)c1,0,0,0,20.7,-,0,37.5,24.7,EDANS interf=0
COC(=O)c1ccc2c(c1)C(C)(C)C(/C=C/c1ccc(O)cc1)=[N+]2C,0,0,0,25,-,0,0,0,
CC(C)C[C@H]1COc2cc(Br)ccc2S(=O)(=O)N1Cc1cn(CCC2OCCO2)nn1,0,0,0,0,-,-,-,-,
COc1ccc(C(C)(NC(C)=O)c2nc(-c3cnc4ccccc4c3)cs2)cc1 (configuration not stated),0,0,0,0,0,0,-,-,
CCOC(=O)c1[nH]c(C)c(C(=O)OCC(=O)NCc2ccc(OC)cc2)c1C,0,0,0,0,0,0,-,-,
CC(=O)Nc1ccc2nc(-c3cccs3)[nH]c2c1,0,0,0,16,-,0,36,28,EDANS interf=8.2
CC(=O)Nc1cc2c3c(cccc3c1)-c1ccccc1-2,0,0,0,89.1,-,0,27.8,0,EDANS interf=9.92
CC1(C(=O)NS(=O)(=O)c2ccccc2Cl)CCN1C(=O)COc1ccc(Cl)cc1 (configuration not stated),0,0,0,0,0,0,-,-,
CC(=O)Nc1cc2ccccc2oc1=O,0,0,0,0,0,0,-,-,
CCOC(=O)N1CCN(S(=O)(=O)c2ccc(C(=O)Nc3sc4c(c3C(N)=O)CC(C)(C)NC4(C)C)cc2)CC1,0,0,0,57,0,0,0,0,
